From PubChem
This is a sample that favours compounds with a hit; in the whole collection about 7% have one here.
JMJD2A Tudor – blocks the human JMJD2A Tudor domain; O75164; AlphaScreen JMJD2A-Tudor / H3K4me3 peptide binding; Potency, µM (highest dose often 114 µM), for the others: top-dose activity change, negative = inhibition, actives largely listed as inhibitors; 390,000 tested, 4.4% active; AID 504339; also: potency is read from the fitted curve at half-maximal effect; % is scaled to controls: 0 for no effect and ±100 for the full control effect; nearly all actives have a fitted effect of over 50% in size
GCN5L2 inh-1 – GCN5L2 (KAT2A) acetyltransferase inhibition; Potency, µM (doses to about 58.9 µM), inactives show top-dose activity change, negative = inhibition, actives largely listed as inhibitors; AID 504327; 390,000 tested, 0.21% active; GCN5L2 HAT assay, ThioGlo1 CoA-SH fluorescence; also: potency is read from the fitted curve at half-maximal effect; % is scaled to controls: 0 for no effect and ±100 for the full control effect
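Preincubate 20nM GCN5L2 with compound 15 min, RT → add 50uM ThioGlo1 + 75uM H3(1-25) + 70uM acetyl-CoA → read fluorescence 0 and 20 min. Primary qHTS; fluorescent artifacts likely.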
PLK1 PBD inh – blocks phosphopeptide binding to human PLK1 polo-box domain; AID 720504; Plk1 PBD binding of FITC phosphopeptide, fluorescence polarization; Potency, µM, without a hit: max response, negative = inhibition, usual class: inhibitors; P53350; 360,000 tested, 2.8% active; also: potency is read from the fitted curve at half-maximal effect; series mostly up to about 57 µM; % is scaled to controls: 0 for no effect and ±100 for the full control effect; nearly all actives have a fitted effect of over 65% in size
HP1b binding inh – HP1-beta chromodomain-methylated histone interaction inhibition. Potency, µM (titrated, usually from 114 µM), for the others: at the highest dose activity change, negative = inhibition, actives largely listed as inhibitors. P83916. AlphaScreen HP1-beta / biotin-H3K9me3 peptide binding. 390,000 tested, 0.56% active. AID 540317; also: potency is read from the fitted curve at half-maximal effect; nearly all actives have a fitted effect of over 70% in size
Target sequence (P83916 whole entry, looked up): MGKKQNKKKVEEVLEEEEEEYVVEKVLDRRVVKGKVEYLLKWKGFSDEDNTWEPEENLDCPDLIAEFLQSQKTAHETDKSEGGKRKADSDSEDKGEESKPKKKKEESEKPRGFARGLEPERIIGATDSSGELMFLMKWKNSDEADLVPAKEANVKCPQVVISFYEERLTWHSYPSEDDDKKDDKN
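Compound inhibition of the preformed complex between 50 nM HP1-beta and 50 nM biotinylated H3K9me3 peptide was read by AlphaScreen. Buffer was PBS pH 7.4 with 0.01% Tween-20. Incubations ran 30 min at room temperature, with 10 ug/mL donor/acceptor beads.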
PI5P4K alpha inh – PI5P4K alpha (human) kinase inhibition; P48426; PI5P4Kalpha enzyme, ADP-Glo luminescence, 60 min; stronger effect = lower value; max response, %; 330,000 tested, 1.2% active; active = max response of -50% or lower; inconclusive = between -30% and -50%; inactive = -30% or higher; also: value at the top dose of about 77 µM; % is scaled to controls: 0 for no effect and ±100 for the full control effect
Target sequence (P48426 whole entry, looked up): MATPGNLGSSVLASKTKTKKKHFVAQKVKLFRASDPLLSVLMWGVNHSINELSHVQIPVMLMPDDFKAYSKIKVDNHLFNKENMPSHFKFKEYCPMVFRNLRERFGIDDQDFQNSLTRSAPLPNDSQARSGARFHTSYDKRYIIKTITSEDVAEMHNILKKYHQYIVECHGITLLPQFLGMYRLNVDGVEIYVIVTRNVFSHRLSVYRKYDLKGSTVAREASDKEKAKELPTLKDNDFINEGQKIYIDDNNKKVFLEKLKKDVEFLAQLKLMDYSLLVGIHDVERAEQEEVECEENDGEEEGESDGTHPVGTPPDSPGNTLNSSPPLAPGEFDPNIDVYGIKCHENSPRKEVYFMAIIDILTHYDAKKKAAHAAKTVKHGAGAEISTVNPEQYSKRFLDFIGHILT
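Quantitative HTS of the MLSMR library against PI5P4Kalpha with substrate. ATP added last at 5 microM final; room temperature, 60 minutes. Remaining ATP depleted, ADP converted and read as luminescence.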
BAZ2B block – inhibitors of human BAZ2B bromodomain; 360,000 tested, 4.4% active; AlphaScreen BAZ2B-H3K14Ac peptide displacement; Potency, µM (top dose mostly 114 µM), without a hit: at the top dose activity change, negative = inhibition, hits mostly inhibitors; Q9UIF8; also: potency is read from the fitted curve at half-maximal effect; % is scaled to controls: 0 for no effect and ±100 for the full control effect; nearly all actives have a fitted effect of over 60% in size
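BAZ2B (50 nM) with biotin-H3(5-23)K14Ac peptide (50 nM) in PBS pH 7.4, 0.01% Tween-20, preformed 30 min, then compound 30 min at room temperature; top concentration 110uM. AlphaScreen streptavidin donor/nickel chelate acceptor beads (10 ug/mL final), 20 min dark, signal read.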
GCN5L2 inh-2 – confirmation of human GCN5L2 histone acetyltransferase inhibitors | shares compounds with GCN5L2 inh-1 | GCN5L2 HAT, ThioGlo1 CoA fluorescence, 20 min | Potency, µM, usual class: inhibitors | 140 tested, 70% active | AID 588347
* hit, by the source's call; ? = inconclusive; / = no result shown; [ ] = remark or other dose. Unless noted, calls follow the shape of the dose curve; as a rule, active = well fitted curve in the direction sought with a large enough effect; inconclusive = small, poorly fitted or top-dose-only effect, or another doubt; inactive = no such curve, though single readings can be large; an effect the other way counts as inactive or inconclusive.

SMILES	JMJD2A Tudor	GCN5L2 inh-1	PLK1 PBD inh	HP1b binding inh	PI5P4K alpha inh	BAZ2B block	GCN5L2 inh-2
CCCCNCCCCOc1ccccc1	-11.3%	-0.5%	-2.3%	22.9%	/	-1.3%	/
COc1ccc2cc(-c3cc(C(=O)O)c4ccccc4n3)ccc2c1	8.8%	?	-3.0%	43.4%	-18.2	-25.5%	?
C=CCn1c(SCC(=O)Nc2cc(Cl)ccc2C(=O)O)nc2sc(C)c(C)c2c1=O	-14.3%	31.6µM*	23.8µM*	25.7%	0.5	-4.8%	?
CCc1cccc(C)c1NC(=O)Cn1c(=O)n(-c2ccc(C)cc2)c(=O)c2c1cnn2C	-3.4%	-4.2%	/	30.3%	/	5.7%	/
CCC(C)NC(=O)CNC(=O)c1nn(-c2ccc(OC)c(Cl)c2)c(=O)c2ccccc12 (centres undefined)	-7.0%	-10.1%	-12.2%	18.1%	-1.6	4.2%	/
O=C(N/N=C/c1ccc(-c2ccc(S(=O)(=O)Nc3ncccn3)cc2)o1)c1cc2ccccc2cc1O	50.1µM*	?	26.7µM*	28.2µM*	-84.4*	17.8µM*	?
CC(=O)OCC(=O)N1N=C(c2ccc3ccccc3c2)CC1c1ccccc1 (centres undefined)	-17.5%	-10.9%	-12.7%	26.3%	-2.2	-18.9%	/
Cc1ccc(N2C(=O)C3C4C=CC(CC4)C3C2=O)cc1[N+](=O)[O-] (centres undefined)	-0.7%	?	-1.1%	31.8%	2.4	79.4µM*	16.2*
CC(C)(C)c1cc(-c2csc(Nc3ccccc3)[n+]2Cc2ccc(C(=O)O)cc2)cc(C(C)(C)C)c1O	39.8µM*	22.4µM*	21.2µM*	44.7µM*	-10.2	39.8µM*	18.2*
COc1ccc(CNC(=O)CCCc2ccccc2)cc1	-20.4%	2.2%	-14.5%	?	-5.5	5.5%	/
CCN(CC(=O)Nc1c(F)cccc1F)C(=O)/C=C/c1ccc2ccccc2n1	3.55µM*	?	13.4µM*	-89.4%	-99.7*	8.91µM*	22.9*
CC(NC(=O)c1ccco1)C(=O)O (centres undefined)	-22.1%	-5.1%	?	20.4%	-2.1	0.3%	/
O=C(CN1C(=O)/C(=C2/SC(=S)N(CCS(=O)(=O)O)C2=O)c2ccccc21)Nc1cccc(C(F)(F)F)c1	12.6µM*	28.2µM*	10.6µM*	10µM*	-59.4*	/	?
O=C(O)C1=CC[C@@H](c2ccc(Cl)cc2)N(S(=O)(=O)c2ccc(Cl)cc2)[C@H]1c1ccc(Br)cc1	-26.0%	25.1µM*	26.7µM*	0.8%	-28.3	/	18.2*
CCOC(=O)C1CCN(C(=O)CCc2nc3sc4c(c3c(=O)[nH]2)CCCC4)CC1	?	-9.4%	0.0%	14.5%	?	?	/
O=C(NCCNC(=O)c1ccccc1[N+](=O)[O-])c1ccccc1[N+](=O)[O-]	-3.6%	/	-0.5%	25.0%	3.6	/	/
CC1=NN(c2cccc(C(=O)O)c2)C(=O)/C1=C\C=C\c1ccco1	8.91µM*	?	8.44µM*	12.6µM*	-79.7*	10µM*	?
CCN(CC)Cc1c(O)ccc2c(=O)c(Oc3ccccc3OC)coc12	-12.8%	?	-8.9%	22.0%	-4.6	-1.1%	?
ClC(Cl)(c1nnnn1-c1ccccc1)c1nnnn1-c1ccccc1	20µM*	22.4µM*	1.89µM*	?	?	56.2µM*	8.13*
C=CCc1cccc2cc(C(=O)Nc3ccccc3C(=O)O)c(=O)oc12	-35.0%	?	11.9µM*	3.7%	-60.7*	50.1µM*	?
O=C(CN1C(=O)/C(=C2\SC(=S)N(CCS(=O)(=O)O)C2=O)c2ccccc21)Nc1cccc(Br)c1	50.1µM*	20µM*	6.7µM*	50.1µM*	-97.3*	8.91µM*	11.5*
Cc1ccc(-c2cnc(-c3ccncc3)o2)cc1	-8.7%[57.1 µM]	?	-12.8%	37.6%	2.1	0.6%	18.2*
Cc1ccc(S(=O)(=O)N2[C@@H](c3ccccc3F)C(C(=O)O)=CC[C@H]2c2ccc(Cl)c(Cl)c2)cc1	-18.6%	28.2µM*	?	26.6%	-1.9	70.8µM*	?
CCOc1cc(/C=C2\C(=O)N(c3nc(-c4ccc(Br)cc4)cs3)N=C2c2ccccc2)ccc1O	?	?	?	?	-83.1*	?	5.13*
COc1ccc(-n2nc(C(=O)Nc3cc(C)c(Cl)cc3OC)c3c4ccccc4n(C)c3c2=O)cc1	-15.7%	2.3%	/	7.1%	/	/	/
COc1ccc(NS(=O)(=O)c2ccc(C)c(C(=O)N3CCCCCCC3)c2)cc1	-5.5%	-1.0%	-4.5%	16.5%	2.3	20.2%	/
O=C(Nc1ccc(O)c(-c2nc3ccccc3o2)c1)C1(c2ccc(Cl)cc2)CCCC1	16.6%	?	-7.8%	80.0%	1.4	69.7%	14.5*
COC(=O)c1cc(COc2ccc3oc(C)c(C(=O)OC)c3c2)c(C)o1	-0.6%	-13.2%	-8.3%	38.8%	/	2.7%	/
Cc1ccc(S(=O)(=O)/N=C2/NC(=O)/C(=C\c3cc(Br)cc(Br)c3O)S2)cc1	50.1µM*	15.8µM*	18.8%	?	-78.2*	31.6µM*	11.5*
